# The full data set covers some 21,000 targets. This sample favours those with the largest changes.
# Compound: CC1Cc2ccccc2N1C(=O)C1CCCN(C1)C(=O)CCl (mixture of isomers) [TRIM25 ligand 11 (diastereomer mixture)]
# Test: probe-labelled cysteine peptide fold change vs DMSO (competition) (log2 fold change); higher = less target engagement (more negative = stronger competition)
# Settings: THP-1, incubation time: 4 h
# 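Also: competitive chemoproteomic profiling in live THP-1 cells with an iodoacetamide desthiobiotin (IA-DTB) probe, comparing probe-labelled peptide intensities in compound-treated cells against DMSO-treated controls.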
# Sequence of UniProt Q9NRM0 (Q9NRM0 whole entry): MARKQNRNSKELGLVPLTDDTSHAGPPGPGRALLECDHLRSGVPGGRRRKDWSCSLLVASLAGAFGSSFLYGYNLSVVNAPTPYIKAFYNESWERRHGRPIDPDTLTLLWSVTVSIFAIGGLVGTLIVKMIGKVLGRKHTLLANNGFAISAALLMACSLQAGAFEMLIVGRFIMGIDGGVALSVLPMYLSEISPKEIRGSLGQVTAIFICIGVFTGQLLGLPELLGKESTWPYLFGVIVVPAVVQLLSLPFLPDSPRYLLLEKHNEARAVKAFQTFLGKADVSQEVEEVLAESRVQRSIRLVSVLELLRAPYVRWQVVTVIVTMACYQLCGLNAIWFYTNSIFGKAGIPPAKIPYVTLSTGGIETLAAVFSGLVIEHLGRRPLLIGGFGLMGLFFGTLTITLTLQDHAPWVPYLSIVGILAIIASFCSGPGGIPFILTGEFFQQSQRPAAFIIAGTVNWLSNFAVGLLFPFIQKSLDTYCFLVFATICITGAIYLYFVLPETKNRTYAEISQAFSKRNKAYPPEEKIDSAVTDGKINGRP
# Sequence of UniProt Q9NZJ4 (Q9NZJ4 whole entry, looked up): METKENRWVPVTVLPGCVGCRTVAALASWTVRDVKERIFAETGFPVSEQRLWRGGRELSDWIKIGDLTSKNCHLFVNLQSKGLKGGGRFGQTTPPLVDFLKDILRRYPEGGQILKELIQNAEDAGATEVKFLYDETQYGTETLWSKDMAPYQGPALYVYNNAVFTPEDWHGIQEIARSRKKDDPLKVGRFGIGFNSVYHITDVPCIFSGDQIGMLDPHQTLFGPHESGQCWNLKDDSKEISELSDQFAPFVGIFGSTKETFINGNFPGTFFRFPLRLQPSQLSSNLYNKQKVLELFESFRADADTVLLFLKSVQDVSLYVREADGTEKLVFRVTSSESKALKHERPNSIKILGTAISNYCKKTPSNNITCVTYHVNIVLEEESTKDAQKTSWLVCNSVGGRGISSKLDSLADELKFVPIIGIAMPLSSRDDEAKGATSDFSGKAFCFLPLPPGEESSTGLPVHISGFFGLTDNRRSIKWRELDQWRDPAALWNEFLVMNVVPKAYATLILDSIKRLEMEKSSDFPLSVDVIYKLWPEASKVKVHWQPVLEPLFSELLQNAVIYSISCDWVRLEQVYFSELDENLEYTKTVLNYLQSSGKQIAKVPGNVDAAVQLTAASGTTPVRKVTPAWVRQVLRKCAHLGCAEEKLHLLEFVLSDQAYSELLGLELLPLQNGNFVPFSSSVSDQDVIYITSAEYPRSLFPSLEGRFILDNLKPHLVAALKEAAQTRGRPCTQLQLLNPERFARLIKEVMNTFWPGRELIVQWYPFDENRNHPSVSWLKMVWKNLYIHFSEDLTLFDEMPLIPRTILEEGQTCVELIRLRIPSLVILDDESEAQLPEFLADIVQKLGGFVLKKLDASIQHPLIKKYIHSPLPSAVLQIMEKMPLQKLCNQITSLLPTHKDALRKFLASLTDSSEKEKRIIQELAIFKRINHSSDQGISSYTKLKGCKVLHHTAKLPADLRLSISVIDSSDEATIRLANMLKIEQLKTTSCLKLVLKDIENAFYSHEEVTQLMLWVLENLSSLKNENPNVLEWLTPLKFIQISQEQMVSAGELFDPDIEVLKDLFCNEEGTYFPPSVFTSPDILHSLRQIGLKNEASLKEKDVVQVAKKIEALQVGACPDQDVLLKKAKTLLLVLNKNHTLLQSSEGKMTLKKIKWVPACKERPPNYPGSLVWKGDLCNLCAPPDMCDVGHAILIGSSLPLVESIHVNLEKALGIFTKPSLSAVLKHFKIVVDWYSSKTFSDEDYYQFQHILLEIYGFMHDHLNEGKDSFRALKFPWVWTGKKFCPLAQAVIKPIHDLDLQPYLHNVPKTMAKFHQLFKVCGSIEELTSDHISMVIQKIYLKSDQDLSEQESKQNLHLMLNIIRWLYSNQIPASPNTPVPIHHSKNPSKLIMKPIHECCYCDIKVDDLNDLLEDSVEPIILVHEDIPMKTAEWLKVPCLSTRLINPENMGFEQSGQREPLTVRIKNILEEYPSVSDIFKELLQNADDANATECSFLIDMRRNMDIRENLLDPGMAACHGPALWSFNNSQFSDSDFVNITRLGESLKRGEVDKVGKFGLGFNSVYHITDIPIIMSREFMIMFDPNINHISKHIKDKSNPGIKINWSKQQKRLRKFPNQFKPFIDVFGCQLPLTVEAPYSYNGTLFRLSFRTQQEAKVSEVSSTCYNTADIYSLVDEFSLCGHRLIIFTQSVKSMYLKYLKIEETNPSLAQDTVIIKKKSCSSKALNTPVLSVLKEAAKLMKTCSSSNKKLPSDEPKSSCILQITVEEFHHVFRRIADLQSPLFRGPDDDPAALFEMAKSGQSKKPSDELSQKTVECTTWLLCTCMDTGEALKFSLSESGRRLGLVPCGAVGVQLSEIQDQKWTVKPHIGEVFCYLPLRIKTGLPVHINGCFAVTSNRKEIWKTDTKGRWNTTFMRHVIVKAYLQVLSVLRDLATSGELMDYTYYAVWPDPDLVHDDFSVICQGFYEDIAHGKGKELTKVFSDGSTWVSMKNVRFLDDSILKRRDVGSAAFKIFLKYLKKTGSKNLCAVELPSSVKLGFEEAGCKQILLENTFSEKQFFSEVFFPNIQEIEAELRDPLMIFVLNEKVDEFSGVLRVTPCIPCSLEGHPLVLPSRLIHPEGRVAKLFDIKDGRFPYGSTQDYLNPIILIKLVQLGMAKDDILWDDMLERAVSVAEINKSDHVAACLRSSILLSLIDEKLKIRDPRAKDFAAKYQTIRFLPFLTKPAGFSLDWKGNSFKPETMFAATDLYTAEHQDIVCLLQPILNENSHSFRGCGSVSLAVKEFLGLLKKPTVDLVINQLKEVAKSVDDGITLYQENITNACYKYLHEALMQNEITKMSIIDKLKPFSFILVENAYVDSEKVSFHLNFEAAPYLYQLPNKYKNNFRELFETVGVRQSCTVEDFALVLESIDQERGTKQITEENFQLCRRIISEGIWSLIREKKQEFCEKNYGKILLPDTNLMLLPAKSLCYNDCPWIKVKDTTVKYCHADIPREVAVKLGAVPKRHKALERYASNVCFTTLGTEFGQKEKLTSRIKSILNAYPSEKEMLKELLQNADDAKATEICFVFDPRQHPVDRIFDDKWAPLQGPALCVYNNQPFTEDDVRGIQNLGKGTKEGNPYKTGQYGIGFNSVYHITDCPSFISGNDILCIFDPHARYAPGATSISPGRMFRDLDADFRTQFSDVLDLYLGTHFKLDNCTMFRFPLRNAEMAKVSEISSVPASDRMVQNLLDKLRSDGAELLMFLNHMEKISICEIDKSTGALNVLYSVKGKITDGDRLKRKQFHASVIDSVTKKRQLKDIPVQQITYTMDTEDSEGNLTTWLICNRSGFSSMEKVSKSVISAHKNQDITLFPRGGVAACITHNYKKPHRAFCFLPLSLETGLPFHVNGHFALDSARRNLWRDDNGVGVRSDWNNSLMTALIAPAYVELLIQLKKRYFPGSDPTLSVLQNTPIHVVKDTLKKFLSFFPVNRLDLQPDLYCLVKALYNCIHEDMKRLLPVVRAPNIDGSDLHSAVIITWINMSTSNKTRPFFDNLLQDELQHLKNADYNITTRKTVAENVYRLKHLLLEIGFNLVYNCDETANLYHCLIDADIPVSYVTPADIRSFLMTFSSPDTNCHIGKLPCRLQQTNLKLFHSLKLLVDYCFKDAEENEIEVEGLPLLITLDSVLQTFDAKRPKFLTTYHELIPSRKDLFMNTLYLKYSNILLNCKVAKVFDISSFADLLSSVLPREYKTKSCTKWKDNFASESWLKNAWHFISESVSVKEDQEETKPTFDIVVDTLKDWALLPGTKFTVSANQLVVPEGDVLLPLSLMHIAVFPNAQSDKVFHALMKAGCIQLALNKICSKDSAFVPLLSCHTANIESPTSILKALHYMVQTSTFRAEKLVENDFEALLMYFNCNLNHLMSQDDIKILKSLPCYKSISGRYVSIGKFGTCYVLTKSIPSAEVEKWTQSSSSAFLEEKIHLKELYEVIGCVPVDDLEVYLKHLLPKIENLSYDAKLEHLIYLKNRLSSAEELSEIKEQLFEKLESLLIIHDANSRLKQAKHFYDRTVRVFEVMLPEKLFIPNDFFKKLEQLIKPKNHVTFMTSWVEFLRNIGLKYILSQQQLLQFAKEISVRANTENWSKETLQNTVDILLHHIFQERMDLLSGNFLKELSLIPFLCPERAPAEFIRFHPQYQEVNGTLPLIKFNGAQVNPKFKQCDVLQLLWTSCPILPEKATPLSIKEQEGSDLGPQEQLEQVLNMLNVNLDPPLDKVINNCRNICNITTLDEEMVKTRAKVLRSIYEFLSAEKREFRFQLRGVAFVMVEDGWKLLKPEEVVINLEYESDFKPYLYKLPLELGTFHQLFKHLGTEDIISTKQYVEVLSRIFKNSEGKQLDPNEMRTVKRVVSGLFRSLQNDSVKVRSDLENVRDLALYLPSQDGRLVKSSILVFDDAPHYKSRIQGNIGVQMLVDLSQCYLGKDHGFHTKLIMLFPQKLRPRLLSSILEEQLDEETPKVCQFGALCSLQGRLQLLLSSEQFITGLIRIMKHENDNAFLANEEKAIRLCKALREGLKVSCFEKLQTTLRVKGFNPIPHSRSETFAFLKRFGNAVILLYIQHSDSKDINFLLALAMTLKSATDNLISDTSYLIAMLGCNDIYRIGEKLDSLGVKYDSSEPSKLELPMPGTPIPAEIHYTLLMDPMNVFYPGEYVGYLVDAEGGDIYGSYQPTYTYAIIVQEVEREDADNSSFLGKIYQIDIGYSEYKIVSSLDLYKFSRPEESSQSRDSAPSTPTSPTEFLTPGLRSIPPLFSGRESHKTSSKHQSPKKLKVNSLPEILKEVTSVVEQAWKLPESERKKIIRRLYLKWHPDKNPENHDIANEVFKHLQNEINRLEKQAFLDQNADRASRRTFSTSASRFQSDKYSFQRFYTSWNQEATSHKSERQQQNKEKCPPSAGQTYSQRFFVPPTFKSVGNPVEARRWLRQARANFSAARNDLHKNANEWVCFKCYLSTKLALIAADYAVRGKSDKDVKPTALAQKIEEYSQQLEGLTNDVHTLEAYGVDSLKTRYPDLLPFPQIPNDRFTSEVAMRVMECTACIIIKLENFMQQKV
Target,probe-labelled cysteine peptide fold change (10 µM),probe-labelled cysteine peptide fold change (50 µM)
RRAGB_Q5VZM2_185_IFCLVHK (UniProt Q5VZM2),0.162,0.183
SEC61A1_P61619_13_FLEVIKPFCVILPEIQKPERK (UniProt P61619),-0.291,-0.191
SIRT5_Q9NXA8_293+303_FHFQGPCGTTLPEALACHENETVS (UniProt Q9NXA8),0.203,-0.0498
SAR1A_Q9NR31_178_ELNARPMEVFMCSVLKR (UniProt Q9NR31),-0.614,-0.486
RPS6KA3_P51812_436_EDIGVGSYSVCK<|>RPS6KA2_Q15349_429_EDIGVGSYSVCK (UniProt Q15349+P51812),-0.0733,-0.656
RRP12_Q5JTH9_673_GCQAEADRAEVSR (UniProt Q5JTH9),0.0652,-0.00566
SIGIRR_Q6IA17_174_LYDAYVSYSDCPEDR (UniProt Q6IA17),0.24,-0.151
SLU7_O95391_445_CCHSFFK (UniProt O95391),0.132,0.191
SMARCD2_Q92925_298_CTLLLMLDHQPPQYK (UniProt Q92925),-0.0298,-0.00447
SLC2A9_Q9NRM0_36_ALLECDHLR (UniProt Q9NRM0),-0.0472,-0.18
SLC25A16_P16260_246_THVNLLCGGVAGAIAQTISYPFDVTR (UniProt P16260),0.365,0.384
RPS28_P62857_27_TGSQGQCTQVRVEFMDDTSR (UniProt P62857),-0.718,-0.281
SNRPC_P09234_25_KTHCSGR (UniProt P09234),-0.332,-0.766
SCAF11_Q99590_566_VYQPVSCPLSDLSENVESVVNEEK (UniProt Q99590),-0.0494,-0.138
SACS_Q9NZJ4_3694_QCDVLQLLWTSCPILPEK (UniProt Q9NZJ4),-0.00918,-0.0315
SMARCA2_P51531_1016_ICNHPYMFQHIEESFAEHLGYSNGVINGAELYR (UniProt P51531),-0.0517,-0.116

Target,probe-labelled cysteine peptide fold change (10 µM),probe-labelled cysteine peptide fold change (50 µM)
SRBD1_Q8N5C6_912_SIVCLEDLQIGTVLTGK (UniProt Q8N5C6),0.0769,-0.14
SMS_P52788_256_TCGDVLDNLKGDCYQVLIEDCIPVLKR (UniProt P52788),-0.302,-0.139
RTN3_O95197-3_46_SCSSSCAVHDLIFWR (UniProt O95197),-0.00795,-0.919
SNX14_Q9Y5W7_593_IPVFCIDVER (UniProt Q9Y5W7),0.3,0.776
SAMD4B_Q5PRF9_20_GWNECEQTVALLSLLK<|>SAMD4A_Q9UPU9_20_GWNECEQTVALLSLLK (UniProt Q9UPU9+Q5PRF9),-0.204,0.121
SNRPC_P09234_6_FYCDYCDTYLTHDSPSVR (UniProt P09234),-0.122,-0.874
SNX5_Q9Y5X3_250_NVADDYIHTAACLHSLALEEPTVIKK (UniProt Q9Y5X3),-0.0814,-0.118
RRM1_P23921_218_WFTHASPTLFNAGTNRPQLSSCFLLSMKDDSIEGIYDTLK (UniProt P23921),0.111,0.0345
SLC4A1AP_Q9BWU0_399_EGEELEYEFDEQGHSTWLCR (UniProt Q9BWU0),-0.0527,0.0332
SON_P18583_2070_ANAAAMCAK (UniProt P18583),0.0129,-0.103
SP1_P08047_633_KQHICHIQGCGK (UniProt P08047),-0.185,-0.216
SLC25A10_Q9UBX3_69_TDGILALYSGLSASLCR (UniProt Q9UBX3),0.0966,0.615
SEC62_Q99442_55_AVDCLLDSK (UniProt Q99442),-0.122,-0.249
RREB1_Q92766_291_DAMGRPFIQNNPSIPAGFHDLGFTDFSCR (UniProt Q92766),-0.104,-0.0626
SIRT6_Q8N6T7_141_LAELHGNMFVEECAK (UniProt Q8N6T7),0.087,0.00561
SNRPB_P14678_43+45_HMNLILCDCDEFRK (UniProt P14678),-0.0283,-0.00106
